Records with an inconclusive call do not appear. Calls of active or inactive are those of the source. Calls come from the whole dose curve; as a rule, active = well fitted cell-killing curve with a large enough effect; inconclusive = small, poorly fitted or top-dose-only effect; inactive = no such curve, though single readings can be large or run the other way.

The results in this text go back to PubChem BioAssay (NCATS).
Potency is the fitted concentration of half-maximal effect.

A short description of this assay: qHTS of pediatric cancer cell lines to identify multiple opportunities for drug repurposing: Confirmatory screen for SK-N-MC cells (AID 1347111).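 Note: cells exposed to compound for 48 h before the readout; nearly all actives have a fitted effect of over 70% in size.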 The note with it: SK-N-MC cell viability; series mostly up to 45.9 µM. The source says:
Drug repurposing or repositioning has been offered as a strategy for drug development in oncology programs. This approach has special potential for childhood cancers and other rare or orphan diseases, where the expected return on new drug development has been a disincentive to pharmaceuticals.
In this project we exploit the poly-pharmacology of drugs to discover new indications via phenotypic screening of a panel of 19 well-characterized cell lines derived from solid tumors seen in children and adolescents. The goal is to identify approved drugs with previously unrecognized anticancer properties that has the potential to reveal new mechanisms and biological processes involved in carcinogenesis or drug resistance. We employed a titration-based paradigm (quantitative high-throughput screening or qHTS), where all compounds were tested at multiple concentrations for their effect on cell viability. Concentration-response curves (CRCs) were derived directly from the primary screen, and both potency and efficacy values were used to identify compounds with robust bioactivity profiles. We screened the NIH Chemical Genomics Center (NCGC) Pharmaceutical Collection (NPC) and Mechanism Interrogation Plate (MIPE) small molecule collections of approved and investigational compounds against these cell lines; and measured metabolically active cells after 48 hours of compound treatment as a proxy for cell viability.
Assay Submitter: Nathalia J. Martinez, National Center for Advancing Translational Sciences, National Institutes of Health, Rockville, MD, USA; email: natalia.martinez@nih.gov
[1] Shen, M et al. Quantitative high-throughput phenotypic screening of pediatric cancer cell lines identifies multiple opportunities for drug repurposing. Oncotarget 2017 Dec 19;9(4):4758-4772. PMID 29435139.
The cells were obtained from University of North Carolina (UNC), Pediatric Preclinical Testing Program (PPT), and Coriell Institute (CI).
qHTS cell viability assay:
Cells were assayed in growth media at a density of 500-1,000 cells/well. Five microliters of cells were dispensed into 1,536-well, white, solid-bottom, TC-treated plates (Greiner Bio One) using a multidrop dispenser and incubated at 37 degrees C, 5% CO2, under a humidified atmosphere for 5 hours. Twenty-three nanoliters of compounds and controls (neutral control DMSO or positive control bortezomib at final concentration of 2.3 µM) were subsequently transferred by Kalypsys pintool. For primary screens, the MIPE collection was tested at 11-point dilutions (final concentrations range from 0.78 nM to 46 µM) and the NPC collection at 8-point dilutions (final concentrations range from 0.59nM to 46 µM). Compounds tested in follow-up screens were assayed at 11-point dilutions. Cells were incubated for 48 hours, followed by addition of 3 uL of CellTiter-Glo (Promega). After a 15 min incubation at room temperature, samples were analyzed for luminescence intensity using a ViewLux High-throughput CCD imager equipped with clear filters.
Background: Quantitative high-throughput screening tests each substance at several concentrations.
For `C[C@]12CCC(=O)C=C1CC[C@@H]1[C@@H]2[C@@H](O)C[C@@]2(C)[C@H]1CC[C@]2(O)C(=O)COC(=O)CCC(=O)O`, the Potency is 18.5 µM (active).

Consider `Nc1ccc2cc3ccc(N)cc3nc2c1`, for which the Potency was 8.27 µM (active).

In the case of `CC(=O)O[C@@H]1C(=O)O[C@@H]2[C@H]1OC(=O)[C@@H]2OC(C)=O`, the Potency was 16.5 µM (active).

With `Cc1cc(OCCOCC[N+](C)(C)Cc2ccccc2)ccc1C(C)(C)CC(C)(C)C`, the Potency is 2.61 µM (active).

For the compound `Cc1ccc(C(=O)Oc2ccc(C(O)CNC(C)(C)C)cc2OC(=O)c2ccc(C)cc2)cc1` (configuration not stated), the Potency is 11.7 µM (active).

Consider `O=[N+]([O-])c1ccc(O)c2ncccc12`, for which the Potency was 8.27 µM (active).

`CC(=O)[C@@]1(O)CC[C@H]2[C@@H]3C[C@H](C)C4=CC(=O)CC[C@]4(C)[C@H]3CC[C@@]21C`: the Potency is 4.14 µM (active).

`CCC1(c2cnc[nH]2)Cc2ccccc2C1`: the Potency is 3.29 µM (active).

On to `CCc1cc2cc(OC)c(OC)cc2c(Cc2ccccc2)n1`, for which the Potency entry is “inactive”.

Take `CC[C@@]1(O)C(=O)OCc2c1cc1n(c2=O)Cc2c-1nc1ccccc1c2/C=N/OC(C)(C)C`: the Potency was 0.0052 µM (active).

In the case of `CC(C)=CCC/C(C)=C/CC/C(C)=C/C(=O)OCC(=O)[C@@]1(O)CC[C@H]2[C@@H]3CCC4=CC(=O)C=C[C@]4(C)[C@H]3[C@@H](O)C[C@@]21C`, the Potency is 18.5 µM (active).

For the compound `CCCCC(=O)OCC(=O)[C@H]1[C@H](C)C[C@H]2[C@@H]3C[C@H](F)C4=CC(=O)C=C[C@]4(C)[C@@]3(F)[C@@H](O)C[C@@]21C`, the Potency was 10.4 µM (active).

For the compound `CO[C@@H]1[C@@H](OC)[C@H](C)[C@@](O)(CC(=O)O)O[C@H]1[C@H](C)[C@H]1O[C@@]2(CC[C@@](C)([C@H]3CC[C@@](C)([C@@H]4O[C@@H]([C@H]5O[C@](C)(O)[C@H](C)C[C@@H]5C)C[C@@H]4OC4C[C@H](OC)[C@@H](OC)[C@H](C)O4)O3)O2)C[C@H](O)[C@H]1C` (some centres not stated), the Potency was 1.31 µM (active).

Consider `CC(C)(C)CC(=O)OCC(=O)[C@@]1(O)CC[C@H]2[C@@H]3CCC4=CC(=O)C=C[C@]4(C)[C@H]3[C@@H](O)C[C@@]21C`, for which the Potency entry is “inactive”.

Turning to `Nc1c2ccccc2nc2ccccc12`, the Potency was 3.29 µM (active).

`CCC1=C[C@@H]2CN(C1)Cc1c([nH]c3ccccc13)[C@@](C(=O)OC)(c1cc3c(cc1OC)N(C)[C@H]1[C@@](O)(C(=O)OC)[C@H](OC(C)=O)[C@]4(CC)C=CCN5CC[C@]31[C@@H]54)C2`: the Potency was 0.0185 µM (active).

With `CCCC(=O)O[C@]1(C(=O)CCl)[C@@H](C)C[C@H]2[C@@H]3CCC4=CC(=O)C=C[C@]4(C)[C@@]3(F)C(=O)C[C@@]21C`, the Potency is 14.7 µM (active).

Regarding `O=c1[nH]sc2cc(Cl)ccc12`, the Potency was 9.27 µM (active).

Take `COc1c(C)c2c(c(O)c1C/C=C(\C)CCC(=O)OCCN1CCOCC1)C(=O)OC2`: the Potency is 1.65 µM (active).

In the case of `Cc1nc(N)nc(N)c1-c1ccc(Cl)c(Cl)c1`, the Potency was 0.147 µM (active).

`CCC(=O)O[C@]1(C(=O)COC)[C@@H](C)C[C@H]2[C@@H]3CCC4=CC(=O)C=C[C@]4(C)C3(F)[C@@H](O)C[C@@]21C` (some centres not stated): the Potency result was “inactive”.

Regarding `CCCC(=O)O[C@]1(C(=O)COC(=O)CC)CC[C@H]2[C@@H]3CCC4=CC(=O)CC[C@]4(C)[C@H]3[C@@H](O)C[C@@]21C`, the Potency was 6.57 µM (active).
